Drawing on PubChem BioAssay AID1006 (Sanford-Burnham Center for Chemical Genomics, 2008), this text covers inhibition for five compounds.

A word on the inhibition: it is the drop in the measured response relative to a control, in per cent.

The campaign covered roughly 200,000 compounds. About 3,000 (1.5%) were called active. The sample as a whole holds a higher share of actives than the screen did. Values without a mark were called inactive.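 The calls were made as follows: active = inhibition above about 50% when tested at 10 µM (limit read from the data); inactive = the rest.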

Luciferin 4-monooxygenase (Photinus pyralis), sequence (P08659 whole entry, looked up): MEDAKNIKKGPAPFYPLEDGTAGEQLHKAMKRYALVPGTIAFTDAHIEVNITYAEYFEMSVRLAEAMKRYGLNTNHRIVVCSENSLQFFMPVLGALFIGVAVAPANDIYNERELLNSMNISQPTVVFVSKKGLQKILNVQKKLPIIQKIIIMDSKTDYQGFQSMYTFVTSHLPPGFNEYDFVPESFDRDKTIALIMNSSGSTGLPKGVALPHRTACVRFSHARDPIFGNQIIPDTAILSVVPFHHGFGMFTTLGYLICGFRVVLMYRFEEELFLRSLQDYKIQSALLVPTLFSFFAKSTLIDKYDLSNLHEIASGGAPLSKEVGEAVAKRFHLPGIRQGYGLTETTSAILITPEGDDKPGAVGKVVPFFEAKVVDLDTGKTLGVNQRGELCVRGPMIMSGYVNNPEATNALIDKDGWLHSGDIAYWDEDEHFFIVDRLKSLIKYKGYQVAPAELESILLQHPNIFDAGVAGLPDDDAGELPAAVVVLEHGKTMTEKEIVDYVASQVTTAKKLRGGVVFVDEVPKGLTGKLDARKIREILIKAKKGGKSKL

This assay addresses Luciferin 4-monooxygenase (Photinus pyralis) (UniProt P08659). Kind of assay: firefly luciferase enzyme inhibitors, primary screen, artefact control for luciferase-based inhibitor screens, biochemical, luminescence, ATPLite (AID 1006). The conditions noted are these: 10 min, at 10 µM, stronger effect = higher value. (In general: Cellular ATP, detected with luciferase, serves as a proxy for viable cell number.)
On to `CN1CCN(c2cc(N3CCNCC3)ccc2[N+](=O)[O-])CC1`, for which the inhibition was 5.2%.

As for `COc1cccc(-c2nc3ccc(N4CCN(C)CC4)cc3[nH]2)c1`, the inhibition was 95.8% (active).

For `Cc1ccnc(-n2c(C)cc(/C=C3\C(=O)NC(=S)N(C)C3=O)c2C)c1`, the inhibition is 5.2%.

As for `Cc1nn(Cc2ccccc2Cl)c(Cl)c1C(=O)OC(C(=O)NC(N)=O)C(C)C` (stereo not given), the inhibition is -7%.

For `Cc1nc2ccc(N3CCN(C)CC3)cc2nc1C`, the inhibition is 15.6%.
